# HTT prom inh = inhibits huntingtin promoter activity; HEK293 HTT promoter firefly luciferase reporter, 24 h; AID 1508623; Potency, µM (doses to about 57.5 µM), without a hit: at the highest dose activity change, negative = inhibition, actives largely listed as inhibitors; 48,000 compounds, 0.93% hits; note: potency is the fitted concentration of half-maximal effect; nearly all actives have a fitted effect of over 50% in size
#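 HEK293 luciferase promoter-reporter cells (2,500/well) plated 24 h, then compounds added at up to 57.5 uM final for 24 h at 37 °C. Firefly luminescence by Dual-Glo, normalized to vehicle (0%) and zero RLU (-100%).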
# HTT-AS promoter = HTT-AS promoter activation. HEK293 HTT-AS promoter firefly luciferase reporter, 24 h; response scale: percent change from vehicle, -100% = no light. Potency, µM (series often up to 57.5 µM), inactives show at the highest dose activity change, positive = activation, actives largely listed as activators. 48,000 compounds, 0.24% hits; note: potency is the fitted concentration of half-maximal effect; nearly all actives have a fitted effect of over 55% in size
#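 Quantitative HTS used concentration series of up to 57.5 uM final on HEK293 luciferase reporter cells, 24 h at 37 degrees C. Readout was Dual-Glo firefly luminescence.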
# PMP22 txn prim = modulators of PMP22 gene transcription in S16 Schwann cells | S16 Pmp22-F2sN Schwann cells, FLuc/NLuc coincidence luminescence, 24 h | Potency, µM (series often up to 57.5 µM), without a hit: at the highest dose activity change, negative = inhibition, most hits filed as inhibitors | 43,000 compounds, 2% hits | AID 1508649; active = clear falling dose curves in both reporters; inconclusive = both reporters move, but less clearly or upward; inactive = either reporter flat; the % is the NLuc reporter signal; note: potency is the fitted concentration of half-maximal effect; % is set by controls: 0 for no effect and ±100 for the full control effect
#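 Transcriptional readout in edited S16(c9) cells: two luciferases reported from the Pmp22 locus, measured in turn after 24 h compound incubation.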
# S16 F2sN tox = cytotoxicity in S16 Pmp22-F2sN Schwann cells | S16 Pmp22-F2sN Schwann cells viability, CellTiter-Glo, 24 h | Potency, µM (series often up to 57.5 µM), inactives show top-dose activity change, negative = cytotoxicity, most hits filed as cytotoxic | 43,000 compounds, 0.48% hits | AID 1508642; note: potency is the fitted concentration of half-maximal effect; % is set by controls: 0 for no effect and ±100 for the full control effect; nearly all actives have a fitted effect of over 65% in size
#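 Luminescence from CellTiter-Glo, read by CCD camera after a 15 min room-temperature incubation, served as the viability signal. Reporter Schwann cells (S16 Pmp22-F2sN) had been treated with pin-transferred compounds for 24 h at 37C.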
# FH mod = Identification of activators of human fumarate hydratase by quantitative high-throughput screening | Fumarate hydratase, mitochondrial (Homo sapiens), P07954 | FH coupled MDH/diaphorase resazurin fluorescence, 15 min | Potency, µM (doses to about 79.9 µM), without a hit: top-dose activity change, negative = inhibition, actives largely listed as inhibitors | 54,000 compounds, 0.22% hits; note: potency is the fitted concentration of half-maximal effect; % is set by controls: 0 for no effect and ±100 for the full control effect; the screen sought activators but most active calls are inhibition curves; nearly all actives have a fitted effect of over 45% in size
# mTORC1 inh = reduces mTORC1 signaling in Tsc2 and p53 null MEF cells. Tsc2-/- p53-/- MEF, phospho-rpS6 immunofluorescence/PI, 24 h. Potency, µM (titrated, usually from 38.3 µM), for the others: at the top dose activity change, negative = inhibition, usual class: inhibitors. 44,000 compounds, 0.78% hits. AID 493208;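 note: potency is the fitted concentration of half-maximal effect; plate controls were DMSO for no effect and rapamycin for full effect; nearly all actives have a fitted effect of over 50% in size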
#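 Read-out: phospho-S6 Alexa-488 intensity over PI intensity per well, scored as % active cells using thresholds from rapamycin (7.5 nM) and DMSO controls. Tsc2-/-, p53-/- MEFs exposed to compound for 24 h; PI cell count recorded as viability.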
# NLuc sat counter = inhibits NanoLuc at saturating substrate, PMP22 counter-screen; Potency, µM (top dose mostly 57.5 µM), without a hit: top-dose activity change, negative = inhibition, usual class: inhibitors; 690 compounds, 4% hits; Secreted NLuc enzyme (filtered S16 cell medium), Nano-Glo luminescence; shares compounds with PMP22 txn prim; note: potency is the fitted concentration of half-maximal effect; % is set by controls: 0 for no effect and ±100 for the full control effect
# NLuc Km ctr = NanoLuc inhibition at Km substrate, PMP22 artifact check; shares compounds with PMP22 txn prim; secreted NLuc enzyme, coelenterazine luminescence, Km conditions; Potency, µM (doses to about 57.5 µM), for inactives: at the highest dose activity change, negative = inhibition, actives largely listed as inhibitors; 690 compounds, 5% hits; note: potency is the fitted concentration of half-maximal effect; % is set by controls: 0 for no effect and ±100 for the full control effect
# FLuc counter = counter-screen for PMP22 expression modulators: firefly luciferase inhibition. shares compounds with PMP22 txn prim. AID 1508640. Potency, µM (titrated, usually from 57.5 µM), without a hit: at the top dose activity, negative = inhibition, actives largely listed as inhibitors. purified P. pyralis FLuc, luminescence, 10 min. 690 tested, under 10 active; note: % of control where 0% means no effect
# Target sequence (P08659 whole entry, looked up): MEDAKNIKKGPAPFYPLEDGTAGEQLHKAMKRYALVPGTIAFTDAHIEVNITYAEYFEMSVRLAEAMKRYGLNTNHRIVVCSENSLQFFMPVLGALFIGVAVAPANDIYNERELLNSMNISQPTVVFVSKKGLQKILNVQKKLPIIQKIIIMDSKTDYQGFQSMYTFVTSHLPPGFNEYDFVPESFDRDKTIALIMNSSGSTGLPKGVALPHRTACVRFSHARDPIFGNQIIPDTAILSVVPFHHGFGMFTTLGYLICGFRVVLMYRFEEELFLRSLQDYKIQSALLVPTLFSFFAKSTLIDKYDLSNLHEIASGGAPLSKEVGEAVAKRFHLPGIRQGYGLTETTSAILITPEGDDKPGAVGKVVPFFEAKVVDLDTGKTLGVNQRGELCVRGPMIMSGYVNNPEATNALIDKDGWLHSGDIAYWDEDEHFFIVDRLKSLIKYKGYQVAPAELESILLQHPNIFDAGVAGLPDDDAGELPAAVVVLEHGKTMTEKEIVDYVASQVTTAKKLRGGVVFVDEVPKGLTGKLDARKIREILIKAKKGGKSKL
# S16 viab conf = confirmation of cytotoxicity in S16 Pmp22-F2sN Schwann cells (luciferase reporters placed in the Pmp22 gene) | shares compounds with PMP22 txn prim | S16 Schwann cells viability, CellTiter-Glo ATP luminescence, 24 h | Potency, µM (titrated, usually from 57.5 µM), without a hit: top-dose activity change, negative = viability loss, usual class: cytotoxic | 690 compounds, 7% hits; note: potency is the fitted concentration of half-maximal effect; % is set by controls: 0 for no effect and ±100 for the full control effect
# PMP22 txn conf = PMP22 transcription modulation, confirmatory | shares compounds with PMP22 txn prim | S16 Schwann cells Pmp22-F2sN, dual luciferase, 24 h | Potency, µM (doses to about 57.5 µM), for inactives: at the highest dose activity change, negative = inhibition, actives largely listed as inhibitors | 690 compounds, 22% hits | AID 1508646; active = clear falling dose curves in both reporters; inconclusive = both reporters move, but less clearly or upward; inactive = either reporter flat; the % is the FLuc reporter signal; note: potency is the fitted concentration of half-maximal effect
# PMP22 HiBiT cnf = confirmation of modulators of rat PMP22 protein expression; 95 tested, under 10 active; S16 Schwann cells Pmp22-HiBiT, luminescence, 48 h; Potency, µM (series often up to 27.9 µM), without a hit: top-dose activity change, negative = inhibition, hits mostly inhibitors; shares compounds with PMP22 txn prim; AID 1508647
# Target sequence (P25094 whole entry, looked up): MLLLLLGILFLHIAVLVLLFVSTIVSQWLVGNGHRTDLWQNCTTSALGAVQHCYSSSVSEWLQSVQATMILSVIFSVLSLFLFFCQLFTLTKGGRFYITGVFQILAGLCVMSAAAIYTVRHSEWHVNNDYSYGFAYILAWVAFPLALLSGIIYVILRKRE
# An asterisk follows results filed as active; ? = inconclusive; · = no result given; [ ] = dose if it differs, or a comment. Hits are enriched below; roughly 3.3% of the tested compounds scored in any of these assays. Unless noted, calls come from the whole dose curve; as a rule, active = well fitted curve in the direction sought with a large enough effect; inconclusive = small, poorly fitted or top-dose-only effect, or another doubt; inactive = no such curve, though single readings can be large; an effect the other way counts as inactive or inconclusive.
SMILES,HTT prom inh,HTT-AS promoter,PMP22 txn prim,S16 F2sN tox,FH mod,mTORC1 inh,NLuc sat counter,NLuc Km ctr,FLuc counter,S16 viab conf,PMP22 txn conf,others
C=CC(=O)N1CCN(C(=O)c2cc(-c3cc(Cl)ccc3Cl)c(Cl)cc2OC)CC1,·,·,·,·,-4.5%,·,·,·,·,·,·,
COc1ccc(NC(=O)Cn2nnc(C(=O)NCc3cccs3)c2N)cc1,-16.5%,-10.4%,-4.3%,4.1%,3.6%,-4.8%,·,·,·,·,·,
COc1cc(C(=O)CC2(O)C(=O)N(Cc3ccccc3Cl)c3ccccc32)cc(OC)c1OC (centres undefined),?,-33.5%,11.3µM*,-6.0%,-29.1%,4.14µM*,-10.6%,-2.4%,8.0%,-2.6%,?,
O=C(CCS(=O)(=O)c1nc(-c2cccs2)cc(C(F)(F)F)n1)Nc1ccc(Br)cc1,?,-53.3%,6.45µM*,?,3.3%,?,-7.2%,?,-3.0%,?,10.9µM*,PMP22 HiBiT cnf=64.8%
CCN(c1ccccc1)S(=O)(=O)c1ccc2[nH]cc(C(=O)NCc3ccc(C)cc3)c(=O)c2c1,-0.3%,0.7%,13.4µM*,0.1%,-0.7%,-5.0%,-8.4%,-1.8%,4.9%,-8.8%,-10.5%,
COc1ccc(-c2cnc(-c3cccc4c3-c3ccccc3C4=O)o2)cc1,·,·,·,·,5.1%[53.3 µM],·,·,·,·,·,·,
CCOC(=O)N1CCN(Cc2nc3cc(NC(=O)c4ccc([N+](=O)[O-])cc4)ccc3n2C(C)C)CC1,?,-47.4%,14.2µM*,-24.8%,-8.9%,?,?,19.3µM*,-6.5%,?,?,
N#Cc1cccc(-c2c[nH]c3ncnc(N4CCOCC4)c23)c1,·,·,·,·,-4.1%,·,·,·,·,·,·,
Cc1ccc(NC(=O)Cn2c(=O)n(-c3ccc(C)cc3)c(=O)c3ccc(C(=O)NCc4ccccc4Cl)cc32)cc1,?,-64.1%,4.5µM*,?,10.1%,-9.3%,-5.1%,12.9%,-1.6%,21.7µM*,5.15µM*,PMP22 HiBiT cnf=?
COC(=O)C(NC(=O)CCc1c(C)nc2c(c(C)nn2-c2ccccc2)c1C)C(C)C (centres undefined),4.9%,-6.5%,1.8%,13.8%,-8.9%,1.0%,·,·,·,·,·,
CC1CCC2C(C)(C)[C@H](O)CC[C@]2(C)C12Cc1c(O)cc3c(c1O2)CN(C(CCC(=O)O)C(=O)O)C3=O (some centres undefined),·,·,·,·,1.4%[53.3 µM],·,·,·,·,·,·,
CCCn1c2ccccc2c2nnc(SCC(=O)Nc3cccc(C(C)=O)c3)nc21,?,-27.5%,?,-19.5%,-18.8%,-13.0%,·,·,·,·,·,
Cc1cc(N2CCN(c3cccc(C(F)(F)F)c3)CC2)n2nc(-c3ccccc3C)nc2n1,-14.8%,1.3%,16.3µM*,1.8%,?,-4.8%,?,-19.2%,-10.4%,-6.3%,?,
CCOc1cc(CNC2CCCC2)cc(Cl)c1OCc1ccc(Cl)cc1,·,·,·,·,-5.1%,·,·,·,·,·,·,
COc1ccc(CCNC(=O)CCc2c(C)nc3cc(-c4ccccc4)nn3c2C)cc1OC,?,-81.8%,6.4%,?,2.1%,0.8%,·,·,·,·,·,
Cc1ccc(-c2[nH]c3ccccc3c2SCCNC(=O)c2ccc(S(=O)(=O)N(C)C)cc2)cc1,?,-40.7%,?,?,-14.2%,-12.2%,·,·,·,·,·,
CCn1c(=O)c(-c2ccn[nH]2)cc2c(C)nc(N)nc21,·,·,·,·,-5.1%,·,·,·,·,·,·,
O=C(CCc1nnc2n(Cc3ccccc3Cl)c(=O)c3ccccc3n12)Nc1ccccc1,-3.7%,-2.4%,12.6µM*,7.4%,-1.7%,0.5%,-6.8%,1.2%,-4.8%,-48.4%,?,
COc1ccc(Nc2cc(C)nc3c(C)c(C)ccc23)cc1,-16.3%,-11.1%,14.2µM*,19.1%,-20.6%,?,-1.2%,0.4%,0.3%,3.2%,-23.5%,
CCCCNC(=O)c1ccc(-c2nc(CN3CCc4ccccc43)c(C)o2)cc1,-38.3%,-33.0%,-6.1%,6.2%,-5.0%,-4.6%,·,·,·,·,·,
COCCNC(=O)c1ccc(-n2c(-c3ccccc3)cc3c2CCC(C)C3)cc1 (centres undefined),?,-47.4%,10µM*,?,0.5%,3.7%,-16.0%,?,-4.1%,-5.3%,-38.6%,
CCC(=O)Nc1cccc(-c2cn3c(C)csc3n2)c1,20.4%,12.2%,-24.2%,?,-2.0%,-7.9%,·,·,·,·,·,
CC1(C)CCC2(C(=O)OC3OC(CO)C(O)C(O)C3O)CCC3(C)C(=CCC4C5(C)CCC(OC6OC(C(=O)O)C(OC7OC(CO)C(O)C(O)C7O)C(OC7OC(CO)C(O)C(O)C7O)C6O)C(C)(C)C5CCC43C)C2C1 (centres undefined),·,·,·,·,1.8%[20.6 µM],·,·,·,·,·,·,

# Bioassay records as filed in PubChem.
